High-throughput results: PubChem, Broad Institute
Shh pathway inh: Hedgehog pathway signaling inhibitors, primary screen, luminescence, Shh-LIGHT2 cells, Gli-luciferase. Shh-LIGHT2 Gli-luciferase reporter, 30 h. inhibition, % (concentration not given with the values). hit rate 2.1% among 22,000;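 active means mean inhibition across valid replicates above about 65%, limit read from the data; inconclusive means mean under the limit, yet half or more replicates past it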;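 further: pathway switched on by Shh-conditioned medium diluted 1 in 25 in low serum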
NOMO-1 viab: NOMO-1 AML cell viability reduction, primary screen, STK33 inhibitor project, CellTiter-Glo luminescence | hit rate 7.5% among 37,000 | NOMO-1 AML viability, 72 h | inhibition, % (concentration not given with the values); in the data active means inhibition above about 80%; inconclusive means no clear call, values can overlap the other calls
MITF inh: inhibitors of MITF, primary screen, MITF inhibitor project, cell-based, luminescence; TRPM1 promoter luciferase, 24 h; inhibition, % (no concentration beside the values); hit rate 0.28% among 37,000; AID 2240, 2010; in the data active means inhibition above about 85%; inconclusive means no clear call, values can overlap the other calls; inactive means below about 68%;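 further: human melanocyte line stably carrying TRPM1 promoter luciferase reporter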
A number is an active result; - = inactive; ? = inconclusive; . = no result given. Most compounds without a hit are left out; they make up all but 7.8% or so of the library.

SMILES | Shh pathway inh | NOMO-1 viab | MITF inh
C[C@@H]1CN([C@@H](C)CO)C(=O)c2cc(NC(=O)Nc3ccc(F)cc3)ccc2O[C@H]1CN(C)Cc1ccc(Cl)c(Cl)c1 | . | 124.6 | -
Cc1ccc(OC(=O)OCSc2nn[nH]n2)cc1 | ? | 119 | -
COc1ccc(NC(=O)N(C)C[C@H]2Oc3ccc(NC(=O)Nc4ccc(C(F)(F)F)cc4)cc3CC(=O)N([C@@H](C)CO)C[C@H]2C)cc1 | . | 124 | -
OC(COc1ccc2cc(Br)ccc2c1)Cn1cnc2ccccc21 (configuration not stated) | . | - | -
C[C@@H]1CN([C@@H](C)CO)C(=O)c2cc(N(C)C)ccc2O[C@H]1CN(C)Cc1ccc(Oc2ccccc2)cc1 | - | - | -
Cc1noc(C)c1S(=O)(=O)Nc1ccc2c(c1)CC(=O)N([C@@H](C)CO)C[C@H](C)[C@@H](CN(C)Cc1ccc(-c3ccccc3)cc1)O2 | - | 86 | -
O=c1cc(N2CCOCC2)oc2c(-c3ccccc3)cccc12 | 71 | 125 | -
COc1ccccc1CNC(=O)c1cnn2c(C(F)F)cc(C)nc12 | . | - | -
C[C@@H]1CN([C@H](C)CO)C(=O)c2cccc(NS(=O)(=O)c3ccc(F)cc3)c2O[C@@H]1CN(C)S(=O)(=O)c1cn(C)cn1 | - | - | -
C[C@H]1CN([C@@H](C)CO)C(=O)Cc2cc(NC(=O)NC3CCCCC3)ccc2O[C@@H]1CN(C)S(=O)(=O)c1cn(C)cn1 | - | - | -
C[C@H](CO)N1C[C@H](C)[C@H](CN(C)Cc2ccc(C(=O)Nc3ccccc3N)cc2)Oc2ccc(NC(=O)Nc3ccc(F)cc3)cc2CC1=O | . | 127 | -
CC(C)NC(=O)Nc1ccc2c(c1)CC(=O)N([C@H](C)CO)C[C@@H](C)[C@@H](CN(C)Cc1ccc(Oc3ccccc3)cc1)O2 | ? | - | -
CCOC(=O)c1c(NC(C)=O)sc2c1CCCCC2 | - | - | -
C[C@@H]1CN([C@@H](C)CO)C(=O)c2cccc(NC(=O)c3ccncc3)c2O[C@H]1CN(C)S(=O)(=O)c1cn(C)cn1 | - | - | -
COc1ccc(NC(=O)N(C)C[C@H]2Oc3ccc(NC(=O)Cc4cn(C)c5ccccc45)cc3CC(=O)N([C@@H](C)CO)C[C@@H]2C)cc1 | - | - | -
C[C@@H]1CN([C@H](C)CO)C(=O)c2cccc(NS(=O)(=O)c3ccc(Cl)cc3)c2O[C@H]1CN(C)Cc1ccc(Oc2ccccc2)cc1 | - | - | -
CCOC(=O)c1sc(SCCS(=O)(=O)c2ccc(Cl)cc2)c2c1CCCC2=O | - | - | -
CN(CC(=O)Nc1ccc(Cl)cc1C(F)(F)F)S(=O)(=O)c1ccc(Cl)cc1 | . | - | -
C[C@H]1CN([C@@H](C)CO)C(=O)Cc2cc(NC(=O)NC3CCCCC3)ccc2O[C@H]1CN(C)Cc1ccc(C(=O)Nc2ccccc2N)cc1 | . | 139 | -
Cc1ccc(S(=O)(=O)Nc2cccc3ccccc23)cc1 | - | - | -
CNC[C@H]1Oc2ccc(NS(C)(=O)=O)cc2C(=O)N([C@@H](C)CO)C[C@H]1C | . | - | -
C[C@@H]1CN([C@@H](C)CO)C(=O)c2cc(NC(=O)CCC(F)(F)F)ccc2O[C@H]1CN(C)Cc1ccc(Cl)c(Cl)c1 | - | - | -
O=C(O)CSc1nnc(-c2ccc(Cl)cc2Cl)n1-c1ccccc1 | . | - | -
COc1ccc(S(=O)(=O)N(C)C[C@@H]2Oc3ccc(NC(=O)Nc4ccc(C(F)(F)F)cc4)cc3CC(=O)N([C@H](C)CO)C[C@@H]2C)cc1 | - | 115 | -
COc1ccc(S(=O)(=O)Nc2ccc3c(c2)CC(=O)N([C@H](C)CO)C[C@@H](C)[C@H](CN(C)Cc2ccc(Oc4ccccc4)cc2)O3)cc1 | - | 124.1 | -
SMILES | Shh pathway inh | NOMO-1 viab | MITF inh
C[C@@H]1CN([C@H](C)CO)C(=O)c2cc(NC(=O)Nc3ccc(C(F)(F)F)cc3)ccc2O[C@@H]1CN(C)C(=O)Nc1ccc2c(c1)OCO2 | - | 95 | -
C[C@H](CO)N1C[C@H](C)[C@H](CN(C)Cc2ccc(Cl)c(Cl)c2)Oc2c(NS(=O)(=O)c3ccccc3)cccc2C1=O | 82 | ? | -
Cc1ccc(S(=O)(=O)N(C)C[C@@H]2Oc3ccc(NC(=O)Nc4ccc(C(F)(F)F)cc4)cc3CC(=O)N([C@H](C)CO)C[C@H]2C)cc1 | . | - | -
C[C@H]1CN([C@@H](C)CO)C(=O)Cc2cc(NS(=O)(=O)c3ccccc3)ccc2O[C@@H]1CN(C)Cc1ccc(-c2ccccc2)cc1 | - | 113 | -
C[C@H](CO)N1C[C@H](C)[C@H](CN(C)Cc2ccc(Cl)c(Cl)c2)Oc2ccc(NC(=O)Nc3ccc(F)cc3)cc2C1=O | . | - | -
Cc1ccc(-n2sc3ccccc3c2=O)cc1 | - | 140.6 | -
C[C@@H]1CN([C@@H](C)CO)C(=O)Cc2cc(NS(=O)(=O)c3ccc(F)cc3)ccc2O[C@@H]1CN(C)CC1CCCCC1 | - | ? | -
O=C(c1ccco1)N1N=C2c3ccccc3CCC2C1c1ccc(F)cc1 (configuration not stated) | - | - | -
C[C@@H]1CN([C@H](C)CO)C(=O)c2cccc(NC(=O)c3nc4ccccc4s3)c2O[C@H]1CN(C)Cc1ccc(-c2ccccc2)cc1 | - | - | -
C[C@H](CO)N1C[C@H](C)[C@H](CN(C)C(=O)Nc2ccccc2)Oc2c(NC(=O)CCCCCC(=O)Nc3ccccc3N)cccc2C1=O | . | - | -
Cc1ccc(NC(=O)c2ccc(OC(C)C(=O)Nc3ccccc3)cc2)cc1 (configuration not stated) | . | - | -
C[C@@H]1CN([C@@H](C)CO)C(=O)c2cccc(NC(=O)Nc3ccc4c(c3)OCO4)c2O[C@@H]1CN(C)Cc1ccccc1 | - | - | -
C[C@H](CO)N1C[C@H](C)[C@@H](CN(C)S(C)(=O)=O)Oc2c(NC(=O)Nc3cccc4ccccc34)cccc2C1=O | - | - | -
CCOc1ccc(-c2nc(SCc3ccc(C(=O)OC)o3)n[nH]2)cc1 | . | ? | -
C[C@@H]1CN([C@H](C)CO)C(=O)Cc2cc(NC(=O)CCN3CCOCC3)ccc2O[C@H]1CN(C)Cc1ccc(C(F)(F)F)cc1 | - | - | -
COc1ccc(CN(C)C[C@@H]2Oc3ccc(NC(=O)Nc4cccc5ccccc45)cc3C(=O)N([C@@H](C)CO)C[C@H]2C)cc1 | - | - | -
COc1ccc(S(=O)(=O)N(C)C[C@@H]2Oc3ccc(NC(=O)CCC(F)(F)F)cc3CC(=O)N([C@H](C)CO)C[C@@H]2C)cc1 | . | - | -
COc1ccc(NC(=O)c2ccco2)cc1NC(=O)COc1cc(C)c(Cl)c(C)c1 | . | 96 | -
COc1ccc(NC(=O)CC(=O)CSc2ccccc2)cc1 | - | 112 | -
Cc1cc(C)c(NC(=O)CN(c2ccc(I)cc2)S(C)(=O)=O)c(C)c1 | . | - | -
C[C@@H]1CCCCO[C@H](CN(C)C(=O)CCC(F)(F)F)[C@@H](C)CN([C@H](C)CO)C(=O)c2cc(NC(=O)c3ccncc3)ccc2O1 | - | - | -
